ClpP mod – qHTS Assay for Activators of ClpP; ATP-dependent Clp protease proteolytic subunit (Bacillus subtilis (strain 168)), P80244; Potency, µM (doses to about 57.5 µM), inactives show top-dose activity change, negative = active; 1.9% of 340,000 active; purified B. subtilis ClpP, FRET peptide cleavage, 20 min; AID 651965, 2013; active = well fitted falling curve with a large enough effect; inconclusive = small, poorly fitted or top-dose-only effect; inactive = no such curve, though single readings can be large or run the other way; note: the source files actives as falling curves though it sought activators and does not explain the sign; nearly all actives have a fitted effect of over 65% in size
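Purified B. subtilis ClpP, 10 microg/mL final in Tris/HCl pH8 with KCl, BSA, glycerol and Tween-20, cleaved an Abz/nitrotyrosine-quenched decapeptide. Fluorescence (ex 320, em 430) was read at 0 and 20 min at room temperature. Delta was normalized to 5.8 microM ADEP and DMSO/no-enzyme controls.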
DT40 TDP1 CPT – qHTS for Inhibitors of human tyrosyl-DNA phosphodiesterase 1 (TDP1): qHTS in cells in presence of CPT; Potency, µM (series often up to 46.2 µM), for inactives: at the top dose activity change, negative = growth inhibition, usual class: inhibitors; 12% of 420,000 active; chicken DT40 Tdp1-/-;hTDP1 cells + 20 nM CPT, ATP luminescence, 48 h; note: % is set by controls: 0 for no effect and ±100 for the full control effect; nearly all actives have a fitted effect of over 55% in size
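Cell growth measured by CellTiter-Glo luminescence after a minimum 48 h, 37 C compound exposure with 20 nM CPT in Tdp1-knockout DT40 cells stably expressing hTDP1, seeded 400/well; qHTS titration format.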
TDP1 cell noCPT – qHTS for Inhibitors of human tyrosyl-DNA phosphodiesterase 1 (TDP1): qHTS in cells in absence of CPT; DT40 Tdp1-/- hTDP1 cells, no CPT, ATP luminescence, 48 h; Potency, µM (doses to about 46.2 µM), inactives show top-dose activity change, negative = growth inhibition, usual class: inhibitors; 15% of 420,000 active; AID 686978, 2013; note: % is set by controls: 0 for no effect and ±100 for the full control effect; nearly all actives have a fitted effect of over 55% in size
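DT40 Tdp1-/-;hTDP1 cells, no CPT (DMSO vehicle only), 400 cells/well; compounds pin-transferred; ≥48 hr, 37 °C; CellTiter-Glo 30 min RT dark, luminescence read.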
TDP1 block – qHTS Assay for Inhibitors of Tyrosyl-DNA Phosphodiesterase (TDP1); Tyrosyl-DNA phosphodiesterase 1 (Homo sapiens), Q9NUW8; recombinant TDP1, AlphaScreen DNA substrate cleavage; Potency, µM (top dose mostly 130 µM), for the others: at the top dose activity change, negative = inhibition, most hits filed as inhibitors; 0.28% of 350,000 active; AID 485290, 2010; note: % is set by controls: 0 for no effect and ±100 for the full control effect; nearly all actives have a fitted effect of over 40% in size
Target sequence (Q9NUW8 whole entry, looked up): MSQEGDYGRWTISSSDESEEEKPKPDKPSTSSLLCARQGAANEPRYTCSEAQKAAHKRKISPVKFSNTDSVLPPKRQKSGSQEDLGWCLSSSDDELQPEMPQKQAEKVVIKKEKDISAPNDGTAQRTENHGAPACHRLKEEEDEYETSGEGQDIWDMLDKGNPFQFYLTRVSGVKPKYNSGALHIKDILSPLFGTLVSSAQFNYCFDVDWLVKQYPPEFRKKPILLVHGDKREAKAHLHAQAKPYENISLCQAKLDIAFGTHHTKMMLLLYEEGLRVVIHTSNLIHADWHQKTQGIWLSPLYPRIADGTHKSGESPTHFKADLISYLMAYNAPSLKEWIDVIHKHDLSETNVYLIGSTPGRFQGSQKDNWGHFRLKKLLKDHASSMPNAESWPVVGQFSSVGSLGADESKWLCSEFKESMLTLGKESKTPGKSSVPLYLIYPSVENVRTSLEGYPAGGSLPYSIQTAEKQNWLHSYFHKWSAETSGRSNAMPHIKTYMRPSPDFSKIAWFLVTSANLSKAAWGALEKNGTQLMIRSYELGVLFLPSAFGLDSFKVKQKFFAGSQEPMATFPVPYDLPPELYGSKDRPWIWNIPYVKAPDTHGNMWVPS
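Signal: AlphaScreen proximity between streptavidin donor and anti-FITC acceptor beads on intact substrate. Reaction: Tdp1 1 nM, substrate 15 nM final, 5 min RT after 15 min compound preincubation.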
An asterisk follows results filed as active; ? = inconclusive; · = no result shown; ! = a repeat was not active; [ ] = remark or other dose. Sampled rows, rich in hits. Any-hit rate of the full collection: about 17%. Unless noted, calls come from the whole dose curve; as a rule, active = well fitted curve in the direction sought with a large enough effect; inconclusive = small, poorly fitted or top-dose-only effect, or another doubt; inactive = no such curve, though single readings can be large; an effect the other way counts as inactive or inconclusive. Potency is the fitted concentration of half-maximal effect.

SMILES	ClpP mod	DT40 TDP1 CPT	TDP1 cell noCPT	TDP1 block
COc1ccccc1NC(=O)COC(=O)C1CC2CCCC(C1)C2=O (configuration not stated)	·	17%	-5%	1%
c1ccc2c(c1)oc1c(Nc3ccc(CN4CCOCC4)cc3)ncnc12	-1%	?	15µM*	3%
Cc1cccc(OC(=O)c2snnc2C)c1	1%	-1%	7%	-5%
Cc1ccc(S(=O)(=O)c2[nH]c(-c3ccccc3)nc2SCC(N)=O)cc1	-2%	4%	-2%	7%
CC(=O)Nc1ccc(C(=O)CSc2nnc3ccc4ccccc4n23)cc1	-5%	?	?	3%
CN(Cc1nc(Cc2ccccc2F)no1)Cc1cccc2ncccc12	·	?	16µM*	3%
COc1ccc2ccccc2c1CN1CCN(C(=O)c2ccccc2)CC1	-3%	?	15µM*	5%
COc1ccc(C(=O)C2CCCN(Cc3c[nH]c4ccccc34)C2)c(OC)c1 (configuration not stated)	1%	7.3µM*	9.2µM*	·
COc1ccccc1N(CC(=O)Nc1cc(C)on1)S(=O)(=O)c1ccc(Cl)cc1	2%	18µM*	18µM*	5%
O=[N+]([O-])c1ccc(CN2CC(N3CCN(CC4CC4)CC3)CS2(=O)=O)cc1 (configuration not stated)	-2%	-24%	-25%	·
CCOC(=O)C1=C(COC(=O)CNS(=O)(=O)c2ccc(C)c(C)c2)NC(=O)NC1C (configuration not stated)	-1%	-8%	-2%	·
O=C(NCCCN1CCN(CCCNC(=O)c2cccc(Cl)c2)CC1)c1cccc(Cl)c1	-2%	18µM*	?	3%
Cc1cc(C)c2cc(CN(Cc3nnnn3C3CCCCC3)CC3CCCO3)c(=O)[nH]c2c1 (configuration not stated)	-5%	?	13µM*	5%
CS(=O)(=O)c1ccc(Cl)c(NC(=O)COC(=O)CCCN2C(=O)c3cccc4cccc(c34)C2=O)c1	·	5%	-29%	-1%
COc1ccc(S(=O)(=O)c2nnn(-c3cc(Cl)c(OC)cc3OC)c2C)cc1	0%	-4%	-19%	-2%
CSc1ccc(C2Nc3cccc4cccc(c34)N2)cc1	-3%	15µM*	?	·
C=CCn1c(SCc2c(C)noc2C)nc2sc3c(c2c1=O)CCCC3	-5%	18µM*	?	-1%
CCc1cnc2c(c1SCCC(C)C)c(=O)n(C)c(=O)n2C	0%	26µM*	?	-5%
COc1ccc(Br)cc1CNC(=O)c1ccc2c(c1)N(C)CCS2	4%	23µM*	?	·
CCc1ccc(NC(=O)CCS(=O)(=O)c2ccc3c(c2)oc(=O)n3C)cc1	1%	-27%	-19%	-7%
O=C(CNC(=O)c1ccco1)OCC(=O)c1cccc2ccccc12	-1%	16µM*	?	11%
COc1ccccc1C(CC(=O)c1ccccc1)CC(=O)c1ccccc1	·	-79%	?	1%
CCOc1ccc2c(c1)C(C)=CC(C)(C)N2	4%	13µM*!	?	7%
CCN(CC(=O)NCc1cccs1)C(=O)c1cccc(Cl)c1	-4%	-13%	1%	-3%
CCc1ccccc1Nc1nn2c(=O)c3ccc(C(=O)NCCc4ccccc4)cc3nc2s1	-1%	10µM*	23µM*	0%
O=C(CSc1ccc(S(=O)(=O)N2CCOCC2)cn1)Nc1ccc(OC(F)F)cc1	-1%	-24%	2%	1%[56.1 µM]

From PubChem BioAssay
